Values joined by “and” are separate entries in the source; they are usually repeats but may differ in a detail not shown here. Equal values may be shown once. Values without a mark were called inactive. Records with an inconclusive call do not appear. Entries that show only a call come without a potency. Active and inactive are the calls of the source. Unless noted, calls come from the whole dose curve; as a rule, active = well fitted curve in the direction sought with a large enough effect in the repeat runs; inconclusive = weak or mixed curves; inactive = no such curve, though single readings can be large; an effect the other way counts as inactive or inconclusive.
Experiments:
[1] = qHTS assay to identify small molecule agonists of the hypoxia (HIF-1) signaling pathway - cell viability counter screen (AID 1224844; calls by dose curve; note: nearly all actives have a fitted effect of over 50% in size)
In short: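 HRE-bla ME-180 cells in medium with 0.5% dialyzed FBS were preincubated 5 hrs at 37C, exposed to compounds for 17 hrs, then viability was read as CellTiter-Glo luminescence after 30 min at room temperature, in the reporter wells.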

[2] = qHTS assay to identify small molecule agonists of H2AX (AID 1224845; active = well fitted activation curve with a large enough effect in the signal ratio in the repeat runs, not every such curve was filed as active; the % refers to the signal ratio)
In short: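 Wild-type CHO-K1 cells, plated overnight, exposed 3hr at 37C to 15 concentrations (0.76% DMSO final). Lysed, then HTRF anti-pH2AX (S139) cryptate and anti-H2AX-d2 antibodies, 24 hr room temperature; 665/620 nm emission read.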

[3] = qHTS assay to identify small molecule agonists of the hypoxia (HIF-1) signaling pathway (AID 1224846; active = well fitted activation curve with a large enough effect in the signal ratio in the repeat runs, not every such curve was filed as active; the % refers to the signal ratio)
In short: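 HRE-bla ME-180 cells (beta-lactamase reporter under hypoxia response element) were plated at 2,000 cells/well in medium with 0.5% dialyzed FBS, rested 5 hrs, then given compounds in DMSO for 17 hrs at 37C, 5% CO2. Reporter induction was read with CCF4-AM FRET substrate.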

[4] = qHTS assay to identify small molecule agonists of H2AX - cell viability counter screen (AID 1224847; calls by dose curve; note: nearly all actives have a fitted effect of over 30% in size; note: potency is the fitted concentration of half-maximal effect; for activity change, negative = cytotoxicity: top concentration of the series differs between compounds)
In short: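 CHO-K1 cells plated overnight at 37C, then exposed 3 h at 37C to compounds at 15 concentrations (0.76% DMSO final). Viability by CellTiter-Glo luminescence after 30 min at room temperature.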

[5] = qHTS assay to identify small molecule agonists of the estrogen related receptor (ERR) signaling pathway from Tox21 library (AID 1224849; calls by dose curve; note: nearly all actives have a fitted effect of over 15% in size); conditions: ERR reporter cell line, ONE-Glo luciferase, 18 h
In short: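 ERR reporter cell line (NTP) seeded, rested 6 h at 37 C/5% CO2, then pinned with Tox21 compounds in DMSO. After 18 h at 37 C, ONE-Glo luciferase luminescence was read following 30 min at room temperature.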

[6] = qHTS RealTime-Glo MT Cell Viability Assay in HEK293 cells - 32 hour (AID 1224868); note: nearly all actives have a fitted effect of over 50% in size; note: potency is the fitted concentration of half-maximal effect
In short: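 Luminescence generated by NanoLuc from substrate produced by living HEK293 cells served as the viability signal. Each value reflects the reading at its stated time point during continuous 40 h compound exposure at 37 C.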

[7] = A CellTox Green Cytotoxicity Assay to monitor cytotoxicity in HEK293 cells - 0 hour (AID 1224869); note: nearly all actives have a fitted effect of over 50% in size; note: potency is the fitted concentration of half-maximal effect
In short: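 HEK293 cells premixed with CellTox Green dye were seeded at 600 cells/well and left 5 h at 37 C/5% CO2 before pin transfer of 23 nL compound in DMSO. Fluorescence from dye bound to dead-cell DNA was read during 40 h treatment.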

[8] = qHTS assay to identify small molecule antagonists of the estrogen related receptor (ERR) signaling pathway from Tox21 library (AID 1224848); note: nearly all actives have a fitted effect of over 50% in size; note: potency is the fitted concentration of half-maximal effect
In short: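 Luminescent reporter read-out (ONE-Glo) from NTP's ERR cell line after 18 h treatment at 37 C with DMSO-dissolved Tox21 compounds; cells pre-plated 6 h beforehand at 2,000 per well.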

[9] = qHTS RealTime-Glo MT Cell Viability Assay in HepG2 cells - 24 hour (AID 1224867); note: nearly all actives have a fitted effect of over 50% in size
In short: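 Tox21 10K library screened in qHTS format on HepG2 cells carrying RealTime-Glo reagents. Compounds were added after a 5 h preincubation, and the luminescent signal from continuous culture was measured repeatedly during 40 h treatment.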

[10] = qHTS RealTime-Glo MT Cell Viability Assay in HepG2 cells - 40 hour (AID 1224870); note: nearly all actives have a fitted effect of over 50% in size; note: potency is the fitted concentration of half-maximal effect
In short: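 HepG2 cells (600/well) mixed with RealTime-Glo MT reagent, settled 5 h at 37 C/5% CO2 before compound addition. Nonlytic NanoLuc luminescence from viable-cell prosubstrate reduction read repeatedly during 40 h treatment at 37 C.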

CN(C)Cc1cc(C(C)(C)C)c(O)c(C(C)(C)C)c1
Potency [1]: inactive | Potency [2]: inactive | Potency [3]: inactive | Potency [4]: inactive | activity change, positive = activation ([5]; at 92.4 µM (top of the series)): -28.5% | Potency [6]: inactive | Potency [7]: inactive

CC(C)OC(=O)C(O)(CC(=O)O)CC(=O)O
Potency [1]: inactive | Potency [2]: inactive | Potency [3]: inactive | Potency [4]: inactive | Potency [8]: inactive | activity change, positive = activation ([5]; at 92.4 µM (top of the series)): 4.45% | Potency [9]: inactive | Potency [6]: inactive | Potency [10]: inactive

CC(C)CCCCCOC(=O)CCS
Potency [1]: inactive | Potency [2]: inactive | Potency [3]: inactive | Potency [4]: inactive | Potency [8]: inactive | activity change, positive = activation ([5]; at 92.4 µM (top of the series)): 3.69% | Potency [9]: inactive | Potency [6]: inactive | Potency [7]: inactive | Potency [10]: inactive

Cc1cc(-c2ccc(N=Nc3cc(S(=O)(=O)O)c4ccccc4c3N)c(C)c2)ccc1N=Nc1cc(S(=O)(=O)O)c2ccccc2c1N
Potency [1]: inactive | Potency [2]: inactive | Potency [3]: inactive | Potency [4]: 80.4 µM (active) | Potency [8]: 5.48 µM (active) | activity change, positive = activation ([5]; at 92.4 µM (top of the series)): -50.3% | Potency [9]: inactive | Potency [6]: 2.2 µM (active) | Potency [7]: inactive | Potency [10]: inactive

CC/C=C\CCCCCO
Potency [1]: inactive | Potency [2]: inactive | Potency [3]: inactive | Potency [4]: inactive | Potency [8]: inactive | activity change, positive = activation ([5]; at 92.4 µM (top of the series)): 4.13% | Potency [9]: inactive | Potency [6]: inactive | Potency [7]: inactive | Potency [10]: inactive

OC[C@@H](O)[C@@H](O)CO
Potency [1]: inactive | Potency [2]: inactive | Potency [3]: inactive | Potency [4]: inactive | Potency [8]: inactive | activity change, positive = activation ([5]; at 92.4 µM (top of the series)): 4.53% | Potency [9]: inactive | Potency [6]: inactive | Potency [7]: inactive | Potency [10]: inactive

CCCC(=O)OCCc1ccccc1
Potency [1]: inactive | Potency [2]: inactive | Potency [3]: inactive | Potency [4]: inactive | Potency [9]: inactive | Potency [6]: inactive | Potency [7]: 43.6 µM (active) | Potency [10]: inactive

O=C(O)c1cc(=O)c2ccccc2o1
Potency [1]: inactive | Potency [2]: inactive | Potency [3]: inactive | Potency [4]: inactive | Potency [8]: inactive | activity change, positive = activation ([5]; at 42.5 µM (top of the series)): -3.87% | Potency [9]: inactive | Potency [6]: inactive | Potency [7]: inactive | Potency [10]: inactive

Cc1ccc(-c2ccccc2)cc1
Potency [1]: inactive | Potency [2]: inactive | Potency [3]: inactive | Potency [4]: inactive | Potency [8]: inactive | activity change, positive = activation ([5]; at 92.4 µM (top of the series)): -3.62% | Potency [9]: inactive | Potency [7]: inactive | Potency [10]: inactive

Clc1sc(Cl)c(Cl)c1Cl
Potency [1]: inactive | Potency [2]: inactive | Potency [3]: inactive | Potency [4]: inactive | Potency [8]: inactive | activity change, positive = activation ([5]; at 92.4 µM (top of the series)): 4.94% | Potency [6]: inactive | Potency [7]: inactive | Potency [10]: inactive

CCCCCCOC(=O)C(C)CC (stereo not drawn)
Potency [1]: inactive | Potency [2]: inactive | Potency [3]: inactive | Potency [4]: inactive | Potency [8]: inactive | activity change, positive = activation ([5]; at 92.4 µM (top of the series)): 0.0288% | Potency [9]: inactive | Potency [6]: inactive | Potency [10]: inactive

COc1cc(C)ccc1O
Potency [1]: inactive | Potency [2]: inactive | Potency [3]: inactive | Potency [4]: inactive | Potency [8]: inactive | activity change, positive = activation ([5]; at 92.4 µM (top of the series)): 5.96% | Potency [9]: inactive | Potency [6]: inactive | Potency [7]: inactive | Potency [10]: inactive

CC(=O)c1ccc(C(C)=O)cc1
Potency [1]: inactive | Potency [2]: inactive | Potency [3]: inactive | Potency [4]: inactive | Potency [8]: inactive | activity change, positive = activation ([5]; at 92.4 µM (top of the series)): -2.27% | Potency [9]: inactive | Potency [6]: inactive | Potency [7]: inactive | Potency [10]: inactive

O=C(Oc1ccccc1)Oc1ccccc1
Potency [1]: inactive | Potency [2]: inactive | Potency [3]: inactive | Potency [4]: inactive | Potency [8]: inactive | activity change, positive = activation ([5]; at 92.4 µM (top of the series)): -11.4% | Potency [6]: inactive | Potency [7]: inactive | Potency [10]: 34.5 µM (active)

CC(C)Cn1cnc2c(N)nc3ccccc3c21
activity change, negative = cytotoxicity [1]: 18.6% [at 15.8 µM] | activation (H2AX phosphorylation) [2]: -2.05% [at 31.6 µM] | activation [3]: 0.447% [at 15.8 µM] | activity change, negative = cytotoxicity [4]: 1.2% [at 31.6 µM] | activity, negative = inhibition [8]: -22% [at 19 µM] | activity change, positive = activation ([5]; at 19 µM (top of the series)): -11.2% | activity change, negative = cytotoxicity [9]: 0.631% [at 15.8 µM] | cytotoxicity [7]: 4.66% [at 15.8 µM]

CCOc1ccc2ccccc2c1C(=O)N[C@@H]1C(=O)N2[C@@H]1SC(C)(C)[C@@H]2C(=O)O
Potency [1]: inactive | Potency [2]: inactive | Potency [3]: inactive | Potency [4]: inactive | Potency [8]: inactive | activity change, positive = activation ([5]; at 42.5 µM (top of the series)): -0.57% | Potency [9]: inactive | Potency [6]: inactive

CCN(CCN)c1cccc(C)c1
Potency [1]: inactive | Potency [2]: inactive | Potency [3]: inactive | Potency [4]: inactive | activity change, positive = activation ([5]; at 92.4 µM (top of the series)): -29% and -22.9% | Potency [9]: inactive | Potency [6]: inactive | Potency [7]: inactive | Potency [10]: inactive

CCCCCCCCCCOC(=O)c1ccccc1C(=O)OCCCCCCCC
Potency [1]: inactive | Potency [2]: inactive | Potency [3]: inactive | Potency [4]: inactive | Potency [9]: inactive | Potency [6]: inactive | Potency [10]: inactive

O=C(O)c1ccc2cc(C(=O)O)ccc2c1
Potency [1]: inactive | Potency [2]: inactive | Potency [3]: inactive | Potency [4]: inactive | Potency [9]: inactive | Potency [6]: inactive | Potency [7]: inactive | Potency [10]: inactive

c1ccsc1
Potency [1]: inactive | Potency [2]: inactive | Potency [3]: inactive | Potency [4]: inactive | Potency [9]: inactive | Potency [6]: inactive | Potency [7]: inactive | Potency [10]: inactive

Cc1c(C)c2c(c(C)c1O)CC[C@@](C)(CCC[C@H](C)CCC[C@H](C)CCCC(C)C)O2
Potency [1]: inactive | Potency [2]: inactive | Potency [3]: inactive | Potency [4]: inactive | Potency [6]: inactive | Potency [7]: inactive

C=CCn1c(=O)n(CC=C)c(=O)n(CC=C)c1=O
Potency [1]: inactive | Potency [2]: inactive | Potency [3]: inactive | Potency [4]: inactive | Potency [9]: inactive | Potency [6]: inactive | Potency [10]: inactive

NC(=O)c1cccc([N+](=O)[O-])c1
Potency [1]: inactive | Potency [2]: inactive | Potency [3]: inactive | Potency [4]: inactive | Potency [6]: inactive | Potency [7]: inactive | Potency [10]: inactive

— PubChem BioAssay (Tox21)
